# Sampled rows, rich in hits. Any-hit rate of the full collection: about 3.4%.
# SMARCA2 activ: SMARCA2 function activation, primary screen; MG213 cells, MMTV-luciferase reporter, dexamethasone, overnight; activation, % at 9.1 µM; 370,000 compounds, 1% hits; AID 652017; in the data active = activation above about 7.8%;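 note: 0% = vehicle wells and 100% = reference activator wells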
# HSF1 inh: HSF1 inhibition; activity change, negative = inhibition, % at 7.5 µM (by protocol); 300,000 compounds, 0.77% hits; NIH3T3-HGL HSE-luciferase, MG132-induced, luminescence 8 h; stronger effect = lower value;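 active = more than half of replicate wells show activity change below -50%, luminescence cut by over half; inconclusive = some wells, but at most half, below -50%; inactive = no replicate well below -50%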;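 note: luciferase reports HSF-1 transcriptional activity via heat shock element; 0% = median of DMSO wells and -100% = zero luminescence signal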
# AI-2 QS modul: modulates the Vibrio harveyi AI-2 quorum sensing system. Vibrio harveyi JMH597 AI-2 luminescence/OD600 ratio, 9 h; stronger effect = lower value; strain lacks LuxN and CqsS sensors; 0 = neutral-control median. activity change, % at 7.5 µM. 300,000 compounds, 0.4% hits. AID 2094; in the data active = activity change below about -75%, passing the limit was not always enough; inconclusive = no clear call, values can overlap the other calls;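 note: luminescence divided by OD600 gain over 9 h not by final OD600 alone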
# FXN GAA850 act: increases GAA850 frataxin promoter reporter activity | HEK293 lucGAA850 FXN promoter luciferase reporter, 24 h; percent of 10 µM SAHA response | activation, % at 6 µM | 360,000 compounds, 0.56% hits;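 active = activation above the average of all compounds screened plus 3 SD, cutoff fixed separately per campaign, cut at about 7.5% in these data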;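 note: 0% = DMSO wells and 100% = 10 µM SAHA wells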
# PG9 binder: binds the HIV-1 gp120 antibody PG9; inhibition, % at 6.7 µM; 360,000 compounds, 0.43% hits; TR-FRET gp120-PG9 antibody binding; in the data active = inhibition above about 8.5%
# HSP90 inh: inhibitors of HSP90 luciferase refolding in rabbit reticulocyte lysate; 290,000 compounds, 0.91% hits; inhibition, % at 5.6 µM; AID 1789; luciferase refolding luminescence, 3 h;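 active = inhibition above the screen-wide mean plus 3 SD, computed separately per campaign, cut at about 16% in these data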;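 note: 0% = DMSO wells and 100% = 60 µM geldanamycin wells; inhibitors lower the luminescence because luciferase stays unfolded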
# HSP90 confirm: confirmation of HSP90 inhibitors | shares compounds with HSP90 inh | rabbit reticulocyte lysate, luciferase refolding luminescence, 3 h | inhibition, % at 5.9 µM | 2,300 compounds, 64% hits | AID 1846; in the data active = inhibition above about 18%;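 note: 0% = vehicle wells and 100% = reference inhibitor wells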
# luciferase ctr: firefly luciferase inhibition, HSP90 counter-screen | 2,300 compounds, 48% hits | shares compounds with HSP90 inh | inhibition, % at 5.9 µM | AID 1847 | purified native firefly luciferase, luminescence;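 active = inhibition above the mean inhibition of all tested sample wells plus 3 SD, cut at about 10% in these data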;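 note: 0% = DMSO with luciferase and 100% = wells lacking luciferase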
# Target sequence (P08659 whole entry, looked up): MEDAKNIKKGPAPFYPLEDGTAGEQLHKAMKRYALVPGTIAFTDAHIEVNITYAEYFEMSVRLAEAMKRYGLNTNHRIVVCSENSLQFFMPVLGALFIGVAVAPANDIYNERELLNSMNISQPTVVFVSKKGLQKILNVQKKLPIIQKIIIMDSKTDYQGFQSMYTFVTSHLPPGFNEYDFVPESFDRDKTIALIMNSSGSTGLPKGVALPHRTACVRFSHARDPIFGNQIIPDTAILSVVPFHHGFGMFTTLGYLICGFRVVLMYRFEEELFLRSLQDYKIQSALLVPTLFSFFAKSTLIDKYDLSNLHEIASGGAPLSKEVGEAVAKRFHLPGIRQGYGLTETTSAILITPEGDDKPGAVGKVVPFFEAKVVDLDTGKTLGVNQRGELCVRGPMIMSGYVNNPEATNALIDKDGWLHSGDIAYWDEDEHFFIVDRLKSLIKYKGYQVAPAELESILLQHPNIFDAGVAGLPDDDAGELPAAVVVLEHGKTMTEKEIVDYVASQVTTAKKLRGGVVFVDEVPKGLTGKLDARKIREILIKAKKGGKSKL
# Numbers without * were called inactive; ? = inconclusive; / = no result given.
SMILES,SMARCA2 activ,HSF1 inh,AI-2 QS modul,FXN GAA850 act,PG9 binder,HSP90 inh,HSP90 confirm,luciferase ctr
N#CC1=C(c2ccccc2)/C(=C/c2ccccc2)OC1=O,-2.0,112.0,23.8,4.1,0.7,-2.8,/,/
Cc1nc2ccc(S(=O)(=O)NCC(=O)N3CCN(c4ccccc4)CC3)cc2s1,-1.6,-4.0,23.1,-2.7,0.2,-0.4,/,/
CC(=O)NC1=C(Nc2ccc(N(C)C)cc2)C(=O)c2ccccc2C1=O,7.7,11.9,-9.3,-2.0,-41.0,21.5*,7.8,-7.8
CCCCn1c(N)c(N(CC)C(=O)c2cc3c(s2)CCCCC3)c(=O)[nH]c1=O,-3.4,5.4,10.8,2.2,0.0,/,/,/
CCN(CC)S(=O)(=O)c1ccc(F)cc1,-1.6,0.8,6.9,0.1,2.1,0.6,/,/
COC(=O)c1cc(S(=O)(=O)N2CCN(c3cccc(C(F)(F)F)c3)CC2)cn1C,-0.2,/,/,/,/,/,/,/
CC(C)n1cc(CN2CCCC(C(=O)Nc3cccc(-c4cc5ccccc5[nH]4)c3)C2)cn1 (stereo unspecified),-1.0,3.7,17.8,-0.1,-2.9,18.2*,10.8,-6.2
CCCCN1C(C)=CC(=C2C(=O)c3ccccc3C2=O)C=C1C,2.8,-1.5,12.9,1.8,-0.8,17.2*,43.2*,30.9*
O=C(CC1CCCC1)N[C@H](C(=O)N1CCC[C@H]1C(=O)NC1CCCC1)c1ccccc1,-3.4,/,/,/,-1.3,/,/,/
O=C(Oc1c(CN2CCOCC2)cc(Cl)c2cccnc12)c1ccc(F)cc1,5.6,-4.8,29.5,-0.2,-1.0,0.3,/,/
Cn1cc(CN2CCCC(C(=O)Nc3cccc(-c4cc5ccccc5[nH]4)c3)C2)cn1 (stereo unspecified),-1.7,0.7,27.7,0.7,0.9,22.7*,6.9,-11.2
CC1(c2ccccc2)NC(=O)N(CC(=O)Nc2ccc(S(=O)(=O)NC3=NCCCCC3)cc2)C1=O (stereo unspecified),-0.8,/,/,3.3,0.4,/,/,/
CC1Cc2cc(/C(O)=C3/C(=O)C(=O)N(Cc4ccco4)C3c3cccs3)ccc2O1 (stereo unspecified),4.3,-42.3,13.7,-6.2,6.3,36.2*,0.9,0.7
COc1ccc(-n2nc(C(=O)NCC(=O)N3CCN(Cc4ccccc4)CC3)c3ccccc3c2=O)cc1,-2.4,2.9,34.5,-1.4,-2.4,24.4*,-2.2,-6.8
O=C(O)C1C2C=CC(C2)C1C(=O)Nc1cccc(C(=O)N2CCCCC2)c1 (stereo unspecified),0.1,1.2,13.6,3.6,-1.8,29.6*,-6.6,-9.5
COc1ccc(-c2cnc3c(NC=O)cc(-c4ccoc4)cn23)cc1OC,4.7,/,/,-3.6,-1.2,/,/,/
Brc1ccc(N=Nc2ccc3ccccc3n2)cc1,-0.6,-0.9,-12.4,-6.8,-1.4,61.0*,94.9*,86.4*
CCN1C(=O)[C@H]2[C@@H](c3ccc(C)cc3)N3C(=O)N(c4cccc(Cl)c4)C(=O)[C@@]3(C)[C@H]2C1=O,0.3,/,/,-0.2,-2.2,/,/,/
Cc1cc2ncc(S(C)(=O)=O)c(N)n2n1,-2.5,-5.3,-0.8,1.5,2.0,0.1,/,/
CCOC(=O)[C@@]12CCCC3=C1N(CCC3)C(=O)[C@H]2CC(=O)N1CCCC1,-2.0,/,/,/,/,/,/,/
COc1ccc(C(=O)NNC(=O)C(=O)NC2CCCCC2)cc1,-2.9,6.6,14.4,-0.6,0.5,19.3*,0.0,-1.1
O=C(NC(=O)c1ccccc1)Nc1ccccc1,2.3,27.3,2.7,1.5,-0.9,63.5*,59.5*,47.2*
O=C(COC(=O)c1c(F)cccc1F)Nc1cccc(S(=O)(=O)N2CCCCC2)c1,-2.3,/,/,-1.3,-1.3,/,/,/
Cc1cccc(NC(=S)NC(=O)/C=C/c2ccco2)n1,6.3,30.7,11.0,4.0,0.5,17.7*,-0.3,-7.7
CN(c1ncnc(N)c1[N+](=O)[O-])C1CCCCC1,-3.2,-40.3,14.3,-7.7,0.4,-2.9,/,/
COc1ccc(/C=C2\CC3(OC(=O)c4cccc(F)c4)CCCN2C3)cc1 (stereo unspecified),-3.0,/,/,/,/,/,/,/
CC(=O)/C(=C\N(C)C)Sc1ccc(C)cc1,6.0,-4.1,15.3,-0.2,-2.3,32.7*,3.9,-0.2
CCN(CC)C(=O)CC[C@H]1CC[C@]2(CCCN(C(=O)c3ccco3)C2)O1,-2.6,/,/,/,/,/,/,/
CCCCCCN1C=CC(=C2C(=O)c3ccccc3C2=O)C=C1,7.7,?,9.9,-6.2,-0.7,48.5*,83.9*,77.9*
CC(C)(C)n1ncc2c(=O)n(CC(=O)OCc3ccccc3)cnc21,-4.6,-73.4*,12.0,-13.2,1.3,83.5*,91.3*,89.4*
